Shown are actives, neighbours in structure and some others; about 20% of the full set was active somewhere.
HCMV antiviral – qHTS Assay for inhibitors of the human cytomegalovirus (HCMV); hit rate 4.5% among 410,000; activity change, negative = inhibition, % at 57.5 µM; AID 1259415, 2018; HFF cells, HCMV-luciferase reporter, 72 h; stronger effect = lower value; in the data active = activity change below about -60%; inconclusive = no clear call, values can overlap the other calls; inactive = above about -39%
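Two compound doses tested in HFFs infected with HCMV-luciferase, MOI 1 PFU/cell, 72 h at 37C. Lysate luminescence read with OneGlo; data normalized against buffer-only and 10uM Salinomycin inhibitor controls.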
CHX counter – Cycloheximide Counterscreen for Small Molecule Inhibitors of Shiga Toxin; cell reporter, cycloheximide protein synthesis inhibition counterscreen; max response, %; hit rate 12% among 300,000; AID 2314, 2010; in the data active = max response mostly above about 13%, no sharp cut-off; inactive = mostly below about 14%; also: read at 38.3 µM for the half of the compounds with a filed dose
Pf growth 96h – Primary qHTS for delayed death inhibitors of the malarial parasite plastid, 96 hour incubation | P. falciparum luciferase reporter growth, 96 h | Potency, µM (top dose mostly 28.7 µM), actives largely listed as inhibitors | hit rate 6.9% among 320,000 | AID 504834, 2011
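96 h incubation, 37 C, 5% CO2, of luciferase-reporter P. falciparum-infected RBCs (2% hematocrit, 0.05% parasitemia final) with test compounds; endpoint luminescence.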
Pf growth 48h – Primary qHTS for delayed death inhibitors of the malarial parasite plastid, 48 hour incubation; P. falciparum luciferase growth in erythrocytes, 48 h; Potency, µM (series often up to 28.7 µM), usual class: inhibitors; hit rate 5.9% among 310,000; AID 504832, 2011
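Read-out is firefly luciferase luminescence from an integrated reporter in P. falciparum, so falling signal marks reduced parasite growth. Infected erythrocytes were at 2% hematocrit and 0.1% parasitemia (final) in Albumax-supplemented RPMI 1640.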
Shiga inhibitor – A qHTS for Small Molecule Inhibitors of Shiga Toxin | Vero cells, Shiga toxin protein synthesis inhibition reporter | inhibition, % at 38.7 µM | hit rate 9.2% among 290,000; in the data active = inhibition mostly above about 28%, no sharp cut-off; inactive = mostly below about 43%
CLK4 ADP-Glo – Confirmaiton Assay for Inhibitors of CDC-like Kinase 4 (ADP-Glo Assay); shares compounds with Pf growth 48h; recombinant Clk4, RS peptide, ADP-Glo luminescence; Potency, µM (highest dose often 80 µM), hits mostly inhibitors; hit rate 80% among 65
Target sequence (Q9HAZ1 whole entry, looked up): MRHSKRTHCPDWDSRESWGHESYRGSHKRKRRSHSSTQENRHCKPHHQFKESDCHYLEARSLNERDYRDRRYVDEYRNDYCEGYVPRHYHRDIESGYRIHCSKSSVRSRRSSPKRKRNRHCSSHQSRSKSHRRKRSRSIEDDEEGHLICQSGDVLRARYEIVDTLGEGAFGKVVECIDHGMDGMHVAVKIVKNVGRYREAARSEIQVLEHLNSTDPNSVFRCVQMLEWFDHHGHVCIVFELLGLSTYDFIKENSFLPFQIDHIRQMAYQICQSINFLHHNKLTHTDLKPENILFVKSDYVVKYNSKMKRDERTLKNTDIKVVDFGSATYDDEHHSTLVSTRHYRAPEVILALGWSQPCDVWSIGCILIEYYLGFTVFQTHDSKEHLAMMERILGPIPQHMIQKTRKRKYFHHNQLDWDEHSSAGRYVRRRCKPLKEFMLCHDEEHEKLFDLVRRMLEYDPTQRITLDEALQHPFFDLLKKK
CLK4 cf ADP-FP – Confirmation Assay for Inhibitors of CDC-like Kinase 4 (ADP-FP Assay); Potency, µM (doses to about 80 µM), actives largely listed as inhibitors; hit rate 70% among 65; shares compounds with Pf growth 48h; recombinant Clk4, ADP Transcreener FP, RS peptide
Hits are given with their value; ! = not confirmed by another sample. Unless noted, calls follow the shape of the dose curve; as a rule, active = well fitted curve in the direction sought with a large enough effect; inconclusive = small, poorly fitted or top-dose-only effect, or another doubt; inactive = no such curve, though single readings can be large; an effect the other way counts as inactive or inconclusive.

What do the screens show for `Cc1ccccc1NC(=O)CON=C(N)c1ccccc1`?
HCMV antiviral: inactive; Pf growth 96h: inconclusive; Pf growth 48h: inactive

What do the screens show for `Cc1ccc2c(c1)CCCN2C(=O)c1ccco1`?
HCMV antiviral: inactive; CHX counter: inactive; Pf growth 48h: inconclusive; Shiga inhibitor: inactive

How did CCOc1ccc(NC(=O)c2cccc3c2C(=O)N(Cc2cccnc2)C3)cc1 do in these assays?
HCMV antiviral: inactive; CHX counter: inactive; Pf growth 96h: inactive; Pf growth 48h: inconclusive; Shiga inhibitor: inactive

Results for COc1cccc(-c2ccc3ncnc(N(C)Cc4ccco4)c3c2)c1 ?
HCMV antiviral: inactive; Pf growth 96h: 14.7µM; Pf growth 48h: inconclusive; CLK4 ADP-Glo: 0.355µM; CLK4 cf ADP-FP: 0.447µM

Results for Clc1cccc(-c2ccc3ncnc(NCc4cccs4)c3c2)c1 ?
HCMV antiviral: inactive; Pf growth 96h: 3.29µM; Pf growth 48h: 11.7µM; CLK4 ADP-Glo: 3.98µM; CLK4 cf ADP-FP: 7.94µM

Results for CN(C)CCN(C(=O)c1ccc2c(c1)CCCC2)c1nc2cc3c(cc2s1)OCCO3 ?
HCMV antiviral: inactive; CHX counter: inactive; Pf growth 96h: inactive; Pf growth 48h: inactive; Shiga inhibitor: inactive

What do the screens show for `COc1ccc(C(=O)NCCN2CCC(n3c(=O)[nH]c4ccccc43)CC2)cc1F`?
HCMV antiviral: inactive

Results for c1nc(NCc2ccc3c(c2)OCO3)c2cc(-c3ccc4c(c3)OCCO4)ccc2n1 ?
HCMV antiviral: inactive; Pf growth 96h: inconclusive; Pf growth 48h: 13.1µM; CLK4 ADP-Glo: 1.78µM; CLK4 cf ADP-FP: 2.24µM

What do the screens show for `Cc1ccc(NC(=O)N2CCN(c3nnc(C)c4c(C)n(-c5ccccc5)nc34)CC2)cc1Cl`?
HCMV antiviral: inactive

Results for COc1cccc(-c2ccc3ncnc(NCc4ccc5c(c4)OCO5)c3c2)c1 ?
HCMV antiviral: inactive; Pf growth 96h: 7.38µM; Pf growth 48h: 9.28µM; CLK4 ADP-Glo: 1.26µM; CLK4 cf ADP-FP: 2.24µM

Results for Cn1ccc2cc(-c3ccc4ncnc(NCc5ccc6c(c5)OCO6)c4c3)ccc21 ?
Pf growth 96h: inconclusive; Pf growth 48h: 13.1µM; CLK4 ADP-Glo: inconclusive; CLK4 cf ADP-FP: inactive

What do the screens show for `Clc1cccc(-c2ccc3ncnc(NCc4ccc5c(c4)OCO5)c3c2)c1`?
Pf growth 96h: 1.47µM; Pf growth 48h: 6.57µM; CLK4 ADP-Glo: inconclusive; CLK4 cf ADP-FP: inconclusive

How did CC1=NN(C(=O)CSCc2ccccc2)C(O)(c2ccccc2)C1 (stereo not drawn) do in these assays?
HCMV antiviral: inactive; CHX counter: inactive; Pf growth 96h: inactive; Pf growth 48h: inconclusive; Shiga inhibitor: inactive

Results for Cc1cccc(-c2ccc3ncnc(NCc4cccs4)c3c2)c1 ?
HCMV antiviral: -76.3; Pf growth 96h: 3.29µM; Pf growth 48h: 3.7µM!; CLK4 ADP-Glo: 7.94µM; CLK4 cf ADP-FP: 15.8µM

What do the screens show for `c1cncc(CNc2ncnc3ccc(-c4ccc5c(c4)OCO5)cc23)c1`?
HCMV antiviral: inactive; Pf growth 96h: inactive; Pf growth 48h: inconclusive; CLK4 ADP-Glo: 0.126µM; CLK4 cf ADP-FP: 0.0891µM

Screening data deposited in PubChem BioAssay by National Center for Advancing Translational Sciences (NCATS).
